From PubChem
12-hLO inh: inhibitors of human 12-lipoxygenase (ALOX12) | purified 12-hLO, xylenol orange hydroperoxide absorbance | Potency, µM (highest dose often 57.1 µM), inactives show at the highest dose activity change, negative = inhibition, actives largely listed as inhibitors | actives 0.12% (n = 150,000) | AID 1452; active = well fitted inhibition curve with a large enough effect; inconclusive = small, poorly fitted or top-dose-only effect; also: potency is read from the fitted curve at half-maximal effect; nearly all actives have a fitted effect of over 55% in size
Target sequence (P18054 whole entry, looked up): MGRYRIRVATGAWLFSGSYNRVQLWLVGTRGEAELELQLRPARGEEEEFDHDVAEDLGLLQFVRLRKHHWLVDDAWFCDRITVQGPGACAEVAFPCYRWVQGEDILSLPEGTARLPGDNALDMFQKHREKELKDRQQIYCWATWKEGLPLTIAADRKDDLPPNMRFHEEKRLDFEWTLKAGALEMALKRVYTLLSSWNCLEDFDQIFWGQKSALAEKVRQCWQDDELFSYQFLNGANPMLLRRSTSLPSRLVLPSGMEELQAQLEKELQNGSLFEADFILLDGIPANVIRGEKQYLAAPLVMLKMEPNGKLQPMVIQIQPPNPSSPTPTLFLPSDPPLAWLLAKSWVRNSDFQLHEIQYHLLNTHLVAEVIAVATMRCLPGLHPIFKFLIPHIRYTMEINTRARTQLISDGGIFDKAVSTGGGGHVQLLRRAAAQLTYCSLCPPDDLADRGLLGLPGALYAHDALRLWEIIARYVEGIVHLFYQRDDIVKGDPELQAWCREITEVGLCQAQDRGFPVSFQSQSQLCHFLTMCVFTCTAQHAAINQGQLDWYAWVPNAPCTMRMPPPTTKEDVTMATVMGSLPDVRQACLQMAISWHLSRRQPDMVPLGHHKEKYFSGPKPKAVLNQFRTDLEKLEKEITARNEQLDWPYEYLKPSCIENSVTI
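Purified human 12hLO (150 nM), preincubated 15 min with compound, then 40 uM arachidonic acid for 30 min, room temperature, Hepes pH 7.0 with 0.01% Triton X-100. Hydroperoxide detected by ferrous iron/xylenol orange; 573/405 nm absorbance ratio gives reaction progress.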
PNC assembly inh: inhibitors of perinucleolar compartment assembly; PC3M PTB-GFP, PNC prevalence imaging, 16 h; stronger effect = lower value; activity change (PNC), negative = inhibition, % at 10 µM; actives 3.1% (n = 140,000);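 active = readout at or below -70, meaning at least 70% loss of cells showing the perinucleolar compartment, a nuclear body marking cancer cells; inconclusive = readout between -30 and a set limit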;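 also: plate controls were DMSO wells for no effect and camptothecin positive control wells for full effect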
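Read-out is percentage of cells bearing a perinucleolar compartment, from automated 20x imaging of fixed, Hoechst-stained PC3M PTB-GFP cells. Cells were seeded 4 h, then exposed 16 h to compound (23 nl of library stock) in duplicate plates.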
LMNA splice mod: modulators of lamin A splicing; actives 0.01% (n = 200,000); Potency, µM (series often up to 46.1 µM), without a hit: at the top dose ratio change, negative = inhibition, most hits filed as inhibitors; HeLa LMNA splicing GFP/RFP minigene ratio, 48 h; active = well fitted inhibition curve with a large enough effect in the signal ratio, with a control signal flat, not every such curve was filed as active; inconclusive = small, poorly fitted or top-dose-only effect, or effect the other way, or a change in a side signal; the % refers to the signal ratio; also: potency is read from the fitted curve at half-maximal effect
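Read-out is the ratio of GFP to DsRed2 object intensity, acquired by 488 nm laser-scanning cytometry on HeLa lamin A-EGFP minigene reporter cells. Compound incubation 48 hrs at 37 °C in Opti-MEM with 2% FBS; DMSO 0.5% final.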
HPGD block: HPGD (human) dehydrogenase inhibition | Potency, µM, inactives show at the highest dose activity change, negative = inhibition, most hits filed as inhibitors | purified HPGD, NADH fluorescence kinetic, PGE2 substrate | actives 4.3% (n = 150,000) | P15428; also: potency is read from the fitted curve at half-maximal effect
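NADH formation kinetics: reaction with 30 uM PGE2 and 1 mM NAD+ (final), 20 nM enzyme, Tris-HCl pH 8 with Tween 20, after 15 min compound preincubation at room temperature. Fluorescence change, last versus first of five reads.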
ALDH1A1 block: ALDH1A1 (human) enzyme inhibition | P00352 | Purified ALDH1A1, NADH fluorescence, propionaldehyde substrate | actives 7.3% (n = 220,000) | Potency, µM (titrated, usually from 75.3 µM), without a hit: at the top dose activity, negative = inhibition, actives largely listed as inhibitors;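 also: potency is read from the fitted curve at half-maximal effect; plate controls were no enzyme wells and a reference inhibitor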
* marks the source's active call; other numbers are inactive results; ! = a repeat was not active; [ ] = dose if it differs, or a comment. Rows were chosen to be rich in hits. Some 10% of all compounds tested hit in one or more screens of this group. Unless noted, calls follow the shape of the dose curve; as a rule, active = well fitted inhibition curve with a large enough effect (not every such curve was filed as active); inconclusive = small, poorly fitted or top-dose-only effect, or another doubt; inactive = no such curve, though single readings can be large or run the other way. Unless noted, % is scaled to controls: 0 for no effect and ±100 for the full control effect.

Results for COC(=O)C(CCSC)NC(=O)c1cc2c(n(-c3ccccc3)c1=O)CC(C)(C)CC2=O (stereo unspecified) ?
12-hLO inh: 0%; PNC assembly inh: 18; LMNA splice mod: 2%; HPGD block: -7%; ALDH1A1 block: 28µM*

What do the screens show for `Cn1c(=O)n(Cc2ccc(Cl)cc2)c(=O)c2c1nc1n2CCN1Cc1ccco1`?
12-hLO inh: -6%; PNC assembly inh: -7; LMNA splice mod: inconclusive; HPGD block: -5%; ALDH1A1 block: inconclusive

What do the screens show for `CN(C(=O)CSc1nc2ccccc2n1CC(=O)N(C)C1CCCCC1)c1ccccc1`?
LMNA splice mod: 5%[46 µM]

How did COC(=O)[C@@H]1C[C@@H]2CC[C@@H](O)C[C@@H]2N1Cc1ccc(-c2ccccc2)cc1 do in these assays?
12-hLO inh: 4%; HPGD block: -7%; ALDH1A1 block: -2%

How did Cc1nc(Nc2ccccc2)sc1C do in these assays?
ALDH1A1 block: 16µM*

Results for CN(C)c1ccc(C2(O)C(=O)c3ccccc3C2=O)cc1 ?
12-hLO inh: 1%; PNC assembly inh: -22; LMNA splice mod: -1%; HPGD block: -7%; ALDH1A1 block: -5%

How did Cc1nc(NC(=O)c2ccccc2[N+](=O)[O-])sc1C(=O)N(C)C do in these assays?
12-hLO inh: 0%; PNC assembly inh: 15; LMNA splice mod: -6%; HPGD block: 22µM*; ALDH1A1 block: 4%

How did O=C(/C=C/c1ccc(Cl)cc1Cl)NCCSCc1ccccc1 do in these assays?
12-hLO inh: -4%; PNC assembly inh: inconclusive; LMNA splice mod: inconclusive; HPGD block: 14µM*; ALDH1A1 block: -10%

How did O=C(COC(=O)/C=C/c1ccc(Cl)cc1)NCCC1=CCCCC1 do in these assays?
12-hLO inh: -1%; PNC assembly inh: -90*; LMNA splice mod: 14%; HPGD block: -16%; ALDH1A1 block: 8%

Results for C(=C\c1ccco1)/C=N/n1cnnc1 ?
12-hLO inh: -12%; PNC assembly inh: inconclusive; LMNA splice mod: 7%; HPGD block: 32µM*; ALDH1A1 block: 3.2µM*

What do the screens show for `CCC1=C(OC(=O)N(CC)CC)N2C(=O)OC(=NCCOC)[C@]2(C)[C@H]2C1=CC[C@H]1C(=O)N(CC(=O)OC)C(=O)[C@H]12`?
12-hLO inh: 3%; HPGD block: -15%; ALDH1A1 block: 28µM*

How did O=c1c(-c2ccc(F)cc2)nc2cnc(N3CCNCC3)nc2n1C1CC1 do in these assays?
LMNA splice mod: 4%; ALDH1A1 block: inconclusive

How did O=C1N(Cc2cccc(Cl)c2)C[C@@H]2C[C@@H](c3cccn3-c3cccnc3)N3CCC[C@@]123 do in these assays?
LMNA splice mod: -8%[46 µM]; ALDH1A1 block: 7.1µM*

What do the screens show for `Cc1cc(C)n(CC(=O)c2ccc(Cl)cc2)n1`?
ALDH1A1 block: 3%

How did COc1cccc(C2C(C(=O)c3cccs3)=C(O)C(=O)N2CCN(C)C)c1OC (stereo unspecified) do in these assays?
12-hLO inh: 4%; PNC assembly inh: inconclusive; LMNA splice mod: 1%; HPGD block: -12%; ALDH1A1 block: inconclusive

Results for Cc1ccc(Cn2c(SCC(=O)C(C)(C)C)nc3ccsc3c2=O)cc1 ?
LMNA splice mod: 7%[46 µM]

Results for Cc1ccn2c(CCc3nnc4cc(C)ccn34)nnc2c1 ?
12-hLO inh: -4%[11.4 µM]; HPGD block: -1%; ALDH1A1 block: 6%[13.5 µM]

How did Cc1ccc2[nH]c(C(=O)O)c(-c3ccccc3)c2c1 do in these assays?
12-hLO inh: -2%; PNC assembly inh: -17; LMNA splice mod: -1%; HPGD block: inconclusive; ALDH1A1 block: inconclusive

Results for CC(OC(=O)c1nsc(Cl)c1Cl)C(=O)NCc1ccc2c(c1)OCO2 (stereo unspecified) ?
12-hLO inh: 1%; PNC assembly inh: 91; LMNA splice mod: 11%[0.0737 µM]; HPGD block: inconclusive; ALDH1A1 block: inconclusive

How did Cc1cccc(C(=O)Nc2cccc(C(=O)N3CCOCC3)c2)c1 do in these assays?
12-hLO inh: -2%; PNC assembly inh: -108*; LMNA splice mod: -3%; HPGD block: -11%; ALDH1A1 block: -7%

How did COCCN(C(=O)CSc1nnc(-c2cccc(OC)c2)n1C)c1c(N)n(Cc2ccccc2)c(=O)[nH]c1=O do in these assays?
LMNA splice mod: 7%[46 µM]; ALDH1A1 block: 24%

Results for CN(C)CCCO[C@H]1[C@H]([C@H](O)CO)O[C@H]2OC(C)(C)O[C@@H]21 ?
12-hLO inh: -4%

What do the screens show for `O=C1O[C@@H]([C@@H](O)CO)[C@@H](O)[C@H]1O`?
12-hLO inh: -3%[25.6 µM]; LMNA splice mod: inconclusive; HPGD block: -8%; ALDH1A1 block: 8%[20.9 µM]

What do the screens show for `CC(C)N(Cc1ccccc1)S(=O)(=O)c1n[nH]c(C(C)(C)C)n1`?
12-hLO inh: -1%[11.4 µM]; HPGD block: -3%; ALDH1A1 block: 19%[13.5 µM]

Results for COc1ccc(CCN2C(=O)CC(NCc3ccc4c(c3)OCO4)C2=O)cc1OC (stereo unspecified) ?
12-hLO inh: -9%; PNC assembly inh: -3; LMNA splice mod: -2%; HPGD block: -8%; ALDH1A1 block: 25µM*

What do the screens show for `COc1ccc(NC(=O)c2[nH]nc3c2CSc2ccccc2-3)c(OC)c1`?
LMNA splice mod: 13%[46 µM]

What do the screens show for `Cc1ccc(O)c(N=Nc2ccccc2)n1`?
12-hLO inh: -17%; LMNA splice mod: inconclusive; HPGD block: 22µM*!; ALDH1A1 block: inconclusive

How did Cc1ccc(-n2c(C)cc(C(=O)CN3CCCCC3)c2C)cc1 do in these assays?
12-hLO inh: -2%; PNC assembly inh: inconclusive; LMNA splice mod: 2%; HPGD block: 13µM*; ALDH1A1 block: -24%

How did Nc1cc(Cl)ccc1Oc1ccccc1 do in these assays?
12-hLO inh: -3%; PNC assembly inh: 12; LMNA splice mod: 2%; HPGD block: -12%; ALDH1A1 block: 5%

Results for CCC(NC(=O)c1ccccc1O)c1ccccc1 (stereo unspecified) ?
12-hLO inh: -16%; PNC assembly inh: -109*; LMNA splice mod: inconclusive; HPGD block: inconclusive; ALDH1A1 block: inconclusive
